Legend:
Assay in all cases: PBM binding z-score (relative to random genomic background probes); higher = stronger binding; sequences stand for … in GC…GCGATTGACAGCGTAGAATGAAGG
[1] = tested on: FXR:RXRa (NR concentration 270 nM, RXRa partner concentration 90 nM)
Outline: (§1)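 Binding z-scores were set against random background probes. The data came from custom Agilent 4×180K protein-binding microarrays carrying double-stranded probes with 34-nt variable regions, incubated 1 h with ligand-free nuclear receptor dimers. Partner-specific antibodies detected binding, and scanned fluorescence was regression-normalized.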

[2] = tested on: LXRa:RXRa (NR concentration 270 nM, RXRa partner concentration 90 nM)
Outline: as §1

[3] = tested on: LXRa homodimer (NR concentration 270 nM)
Outline: as §1

[4] = tested on: LXRb:RXRa (NR concentration 270 nM, RXRa partner concentration 90 nM)
Outline: as §1

[5] = tested on: LXRb homodimer (NR concentration 270 nM)
Outline: as §1

[6] = tested on: PPARa:RXRa (NR concentration 270 nM, RXRa partner concentration 90 nM)
Outline: as §1

[7] = tested on: PPARg:RXRa (NR concentration 180 nM, RXRa partner concentration 90 nM)
Outline: as §1

[8] = tested on: PPARg:RXRa 270nM:90nM, anti-RXR (NR concentration 270 nM, RXRa partner concentration 90 nM)
Outline: as §1

[9] = tested on: PPARg:RXRa 30nM:10nM, anti-RXR (NR concentration 30 nM, RXRa partner concentration 10 nM)
Outline: as §1

[10] = tested on: PPARg:RXRa 90nM:30nM, anti-RXR (NR concentration 90 nM, RXRa partner concentration 30 nM)
Outline: as §1

[11] = tested on: PPARg:RXRa DBDmut IVT, anti-RXR (DBD mutation: RXRa K156A/R161A, NR concentration 270 nM, RXRa partner concentration 90 nM)
Outline: as §1

[12] = tested on: PPARg:RXRa IVT, anti-PPARg (NR concentration 270 nM, RXRa partner concentration 90 nM)
Outline: as §1

[13] = tested on: PPARg DBDmut:RXRa IVT, anti-PPARg (DBD mutation: PPARg1 K132A/R137A, NR concentration 270 nM, RXRa partner concentration 90 nM)
Outline: as §1

[14] = tested on: PPARg DBDmut IVT, anti-PPARg (DBD mutation: PPARg1 K132A/R137A, NR concentration 270 nM)
Outline: as §1

[15] = tested on: PPARg homodimer (NR concentration 180 nM)
Outline: as §1

[16] = tested on: PXR:RXRa (NR concentration 270 nM, RXRa partner concentration 90 nM)
Outline: as §1

[17] = tested on: PXR homodimer (NR concentration 270 nM)
Outline: as §1

[18] = tested on: RARa:RXR (NR concentration 270 nM, RXRa partner concentration 90 nM)
Outline: as §1

[19] = tested on: RARa homodimer (NR concentration 270 nM)
Outline: as §1

[20] = tested on: RARb:RXRa (NR concentration 270 nM, RXRa partner concentration 90 nM)
Outline: as §1

Sequence | PBM binding z-score [1] | PBM binding z-score [2] | PBM binding z-score [3] | PBM binding z-score [4] | PBM binding z-score [5] | PBM binding z-score [6] | PBM binding z-score [7] | PBM binding z-score [8] | PBM binding z-score [9] | PBM binding z-score [10] | PBM binding z-score [11] | PBM binding z-score [12] | PBM binding z-score [13] | PBM binding z-score [14] | PBM binding z-score [15] | PBM binding z-score [16] | PBM binding z-score [17] | PBM binding z-score [18] | PBM binding z-score [19] | PBM binding z-score [20]
TCATATAAGTAATACAGGTGAAAGTCGGCATCTA | 1.33 | 1.22 | 0.589 | 1.15 | 0.275 | 1.79 | 1.29 | 2.38 | 4.28 | 3.42 | 3.37 | 1.87 | 0.985 | 0.83 | 1.07 | 0.888 | 0.782 | 1.1 | 1.95 | 0.567
ACTAGCAGGCCAAGTTTGGTTCACTCAAACAAAG | -0.324 | -0.317 | -0.342 | -0.0394 | -0.539 | 0.158 | -0.322 | -0.162 | -0.424 | -0.301 | 0.651 | 0.311 | 0.0208 | -0.415 | -0.521 | 0.287 | 0.256 | 0.113 | -0.755 | 0.54
AGCGAAAGGTCGTGAGGTGAGTATACAGAAAGGC | 5.99 | 3.84 | -0.142 | 3.17 | -0.2 | 5.26 | 4.55 | 4.97 | 1.84 | 3.25 | 0.425 | 2.63 | 0.478 | 1.08 | 1.38 | 2.81 | 0.0715 | 3.96 | 0.217 | 4.29
CGAACTAGGTCATAGACAGGACAGTGAATAGTAA | 3.32 | 2.16 | 0.422 | 1.64 | -0.534 | 4.33 | 7.56 | 6.26 | 3.94 | 5.68 | 7.81 | 8.39 | 2.54 | 1.39 | 1.46 | 1.43 | 0.213 | 2.07 | 0.165 | 3.55
TCTGCTAGGTCAACAATGGTCAGCTAATCTGCTA | 3.1 | 3.67 | -0.0289 | 2.16 | 0.366 | 3.29 | 2.13 | 3 | 2.07 | 2.54 | 4.05 | 4.05 | 0.64 | 0.264 | 1.23 | 1.94 | -0.276 | 2.29 | -0.189 | 4.11
CAAACTAGTTCAAGGTCAAAGTCGGTTTGTGCCA | 5.67 | 5.81 | 6.22 | 4.81 | 1.76 | 5.13 | 3.27 | 3.88 | 1.53 | 3.03 | 2.12 | 3.26 | 0.529 | -0.205 | 3.85 | 5.23 | 3.52 | 5.1 | 0.936 | 4.34
TCATATAGGAAAATGCTAGGTGAAAGTCCGATCT | 1.09 | 0.845 | 0.237 | 0.489 | -0.0669 | 0.728 | 0.487 | 2.3 | 4.01 | 3.28 | 2.71 | 0.68 | 0.369 | 0.466 | 0.42 | 0.59 | 0.397 | 0.636 | 1.22 | 0.176

From the supplement of paper PMC6555819
